Where “and” joins values, the source holds several entries; their conditions need not be identical. Equal values may be shown once. Inconclusive results are not listed. Entries that show only a call come without a potency. Some compounds were tested as several samples or in several runs, with calls that do not always agree. Calls of active or inactive are those of the source. Calls follow the shape of the full dose curve.
Assay: Cytotoxicity counterscreen for inhibitors of SARS-CoV-2 cell entry (AID 1645845); also: nearly all actives have a fitted effect of over 50% in size; also: potency is read from the fitted curve at half-maximal effect
Settings: cell viability (SARS-CoV-2 entry assay cells); series mostly up to 57.1 µM
Outline: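 48 h compound treatment (after 1 h preincubation), HEK293-ACE2 cells, 37 C/5% CO2; ATP luminescence endpoint; normalized to cell wells and media blanks.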

Row | SMILES | Potency | outcome
1 | CCCCCCCN(CC)CCCC(O)c1ccc(NS(C)(=O)=O)cc1 (configuration not stated) | inactive | 
2 | C/C(=C(\CCO)SS/C(CCO)=C(\C)N(C=O)Cc1cnc(C)nc1N)N(C=O)Cc1cnc(C)nc1N | inactive | 
3 | Cc1cnc(NC(=O)C2=C(O)c3ccccc3S(=O)(=O)N2C)s1 | inactive | 
4 | Cc1ccc(C(=O)C(C)CN2CCCCC2)cc1 (configuration not stated) | inactive | 
5 | CCN[C@H]1CN(CCCOC)S(=O)(=O)c2sc(S(N)(=O)=O)cc21 | inactive | 
6 | O=C(c1ccccc1)C(O)c1ccccc1 (configuration not stated) | inactive | 
7 | c1ccc2sc(SN3CCOCC3)nc2c1 | inactive | 
8 | O=c1[nH]c(=O)n([C@H]2C[C@H](O)[C@@H](CO)O2)cc1Br | inactive | 
9 | NC(=O)N1c2ccccc2C=Cc2ccccc21 | inactive | 
10 | CCCCCCCCCCCCCCCCCC(=O)OCC(O)CO (configuration not stated) | inactive | 
11 | CN(C)CCc1c[nH]c2ccc(Cn3cncn3)cc12 | inactive | 
12 | O=C(O)[C@H](O)c1ccccc1 | inactive | 
13 | CNCCCCOc1ccccc1Cc1ccccc1 | inactive | 
14 | Oc1ccccc1 | inactive | 
15 | Nc1ccc(S(=O)(=O)Nc2ccnn2-c2ccccc2)cc1 | inactive | 
16 | Cc1c(C(=O)O)c(O)cc2c1C(=O)c1c(O)c([C@@H]3O[C@H](CO)[C@@H](O)[C@H](O)[C@H]3O)c(O)c(O)c1C2=O | inactive | 
17 | Cc1ccc(C(C)C)cc2c(C)ccc1-2 | inactive | 
18 | CC[C@H](C)C(=O)O[C@H]1C[C@H](O)C=C2C=C[C@H](C)[C@H](CC[C@@H](O)C[C@@H](O)CC(=O)O)[C@H]21 | inactive | 
19 | O=c1[nH]c(=O)n([C@H]2CCCO2)cc1F | inactive | 

Row | SMILES | Potency | outcome
20 | COCC(=O)Nc1c(I)c(C(=O)NCC(O)CO)c(I)c(C(=O)N(C)CC(O)CO)c1I (configuration not stated) | inactive | 
21 | NC[C@H]1O[C@H](O[C@H]2[C@H](O)[C@@H](O[C@H]3O[C@H](CO)[C@@H](O)[C@H](N)[C@H]3O)[C@H](N)C[C@@H]2N)[C@H](O)[C@@H](O)[C@@H]1O |  | inactive [at 5.25 µM]
22 | CCc1cccc(CC)c1NC(=O)CN(CC(=O)O)CC(=O)O | inactive | 
23 | C[C@H](CS)C(=O)N1CCC[C@H]1C(=O)O | inactive | 
24 | CC(C)Cn1cnc2c(N)nc3ccccc3c21 | inactive | 
25 | Nc1nc(Cl)nc2c1ncn2[C@H]1C[C@H](O)[C@@H](CO)O1 | inactive | 
26 | CCOc1ccc(NS(=O)(=O)c2ccc(N)cc2)nn1 | inactive | 
27 | CSCC[C@H](NC(=O)[C@H](Cc1ccc(OS(=O)(=O)O)cc1)NC(=O)[C@@H](N)CC(=O)O)C(=O)NCC(=O)N[C@@H](Cc1c[nH]c2ccccc12)C(=O)N[C@@H](CCSC)C(=O)N[C@@H](CC(=O)O)C(=O)N[C@@H](Cc1ccccc1)C(N)=O | inactive | 
28 | NS(=O)(=O)c1ccc(Cl)c(S(N)(=O)=O)c1 | inactive | 
29 | NNC(=O)c1ccncc1 | inactive | 
30 | CC(C)c1ccc2oc3nc(N)c(C(=O)O)cc3c(=O)c2c1 | 10 µM (active) | 
31 | CC(=O)CC(c1ccc([N+](=O)[O-])cc1)c1c(O)c2ccccc2oc1=O (configuration not stated) | inactive | 
32 | CS(=O)(=O)c1ccc([C@@H](O)[C@@H](CO)NC(=O)C(Cl)Cl)cc1 | inactive | 
33 | COc1cc(NS(=O)(=O)c2ccc(N)cc2)nc(C)n1 | inactive | 
34 | CCOCCn1c(C2CCN(CCc3ccc(C(C)(C)C(=O)O)cc3)CC2)nc2ccccc21 | inactive | 
35 | COc1cc2c(Nc3ccc(Br)cc3F)ncnc2cc1OCC1CCN(C)CC1 | inactive and 31.6 µM (active) | 
36 | CC(=O)OCC(=O)[C@@]1(O)[C@H](OC(C)=O)C[C@H]2[C@@H]3CCC4=CC(=O)C=C[C@]4(C)[C@@]3(F)[C@@H](O)C[C@@]21C | inactive | 
37 | CC(C)[C@H]1C(=O)N2CCC[C@H]2[C@]2(O)O[C@](NC(=O)[C@@H]3C[C@@H]4c5cccc6[nH]cc(c56)C[C@H]4N(C)C3)(C(C)C)C(=O)N12 | inactive | 
38 | C=C1[C@H](CO)[C@@H](O)C[C@@H]1n1cnc2c(=O)[nH]c(N)nc21 | inactive | 

Assay: Primary qHTS to identify inhibitors of SARS-CoV-2 cell entry (AID 1645846); also: nearly all actives have a fitted effect of over 45% in size
Settings: SARS-CoV-2 pseudovirus cell entry assay, luminescence; activity change, negative = inhibition: at 57.1 µM (top of the series) unless noted; series mostly up to 57.1 µM
Outline: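 Data are normalized to wells receiving SARS-CoV-2-S pseudoparticles and those given bald particles. Entry signal was luciferase luminescence in stable hACE2 Expi293F cells, 48 hr post-infection, after 1 hr compound pretreatment.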

Row | SMILES | activity change, negative = inhibition | Potency
39 | C/C(=C(\CCO)SS/C(CCO)=C(\C)N(C=O)Cc1cnc(C)nc1N)N(C=O)Cc1cnc(C)nc1N | -31.6% | 
40 | CCN[C@H]1CN(CCCOC)S(=O)(=O)c2sc(S(N)(=O)=O)cc21 | -6.75% | 
41 | CCCCCCCCCCCCCCCCCC(=O)OCC(O)CO (configuration not stated) |  | inactive
42 | Oc1ccccc1 |  | inactive
43 | Cc1ccc(C(C)C)cc2c(C)ccc1-2 |  | inactive
44 | O=c1[nH]c(=O)n([C@H]2CCCO2)cc1F |  | inactive
45 | COCC(=O)Nc1c(I)c(C(=O)NCC(O)CO)c(I)c(C(=O)N(C)CC(O)CO)c1I (configuration not stated) |  | inactive
46 | NC[C@H]1O[C@H](O[C@H]2[C@H](O)[C@@H](O[C@H]3O[C@H](CO)[C@@H](O)[C@H](N)[C@H]3O)[C@H](N)C[C@@H]2N)[C@H](O)[C@@H](O)[C@@H]1O | -26.4% [at 5.25 µM] | 
47 | CCc1cccc(CC)c1NC(=O)CN(CC(=O)O)CC(=O)O |  | inactive
48 | C[C@H](CS)C(=O)N1CCC[C@H]1C(=O)O |  | inactive
49 | NS(=O)(=O)c1ccc(Cl)c(S(N)(=O)=O)c1 |  | inactive
50 | NNC(=O)c1ccncc1 |  | inactive
51 | COc1cc(NS(=O)(=O)c2ccc(N)cc2)nc(C)n1 |  | inactive
52 | CC(=O)OCC(=O)[C@@]1(O)[C@H](OC(C)=O)C[C@H]2[C@@H]3CCC4=CC(=O)C=C[C@]4(C)[C@@]3(F)[C@@H](O)C[C@@]21C |  | inactive

From PubChem BioAssay (NCATS)
